# In PubChem BioAssay (EPA / NIEHS):
# Where “and” joins values, the source holds several entries; their conditions need not be identical. Equal values may be shown once. Records with an inconclusive call do not appear. Some structures have more than one record in an assay (separate samples or runs), and their calls can disagree. Calls of active or inactive are those of the source. How the source made its calls, unless noted: active means hit-call score of the fitted dose curve at least 0.9, where 1 is the maximum; inactive means score below 0.9.
# Assays:
# [1] = CCTE_Shafer_MEA_dev_bursting_electrodes_number: CCTE's Neural Network Formation Assay for Number of Bursting Electrodes, Shafer Lab (AID 2284043; active means hit-call score of the fitted dose curve at least 0.9, where 1 is the maximum;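 further: potency is for loss of bursting electrodes relative to DMSO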)
# Procedure, shortened: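 Rat cortical primary neurons, 48-well MEA, 16 electrodes/well; dosing DIV 0–12, re-dosed with full media change DIV 5, 9. Recordings DIV 5/7/9/12, AxIS adaptive spike detector; bursting electrode = ≥1 burst/2 min. AUC across days; loss of signal vs DMSO.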
# [2] = CCTE_Shafer_MEA_dev_per_burst_interspike_interval: CCTE's Neural Network Formation Assay for Burst Interspike Interval, Shafer Lab (AID 2284044);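 further: mean spike spacing inside bursts as AUC over recordings on days 5 7 9 12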;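 on AC50: potency for a decrease of within-burst interspike interval below DMSO level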
# Procedure, shortened: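 Spontaneous activity of maturing rat cortical networks is recorded on DIV 5, 7, 9 and 12 under chronic compound exposure beginning at plating. Endpoint: burst interspike interval well-mean, collapsed into trapezoidal AUC and fitted in the negative direction relative to DMSO.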
# [3] = CCTE_Shafer_MEA_dev_inter_network_spike_interval_mean: CCTE's Neural Network Formation Assay for Mean Inter-network Spike Interval, Shafer Lab (AID 2284047)
# Procedure, shortened: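 Primary rat cortical neurons on 16-electrode MEA wells, exposed from plating day 0 through DIV 12, compound renewed at DIV 5 and 9 media changes. Mean interval between network-spike peaks recorded DIV 5, 7, 9, 12; collapsed as trapezoidal AUC, fitted downward versus DMSO.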
# [4] = CCTE_Shafer_MEA_dev_network_spike_number: CCTE's Neural Network Formation Assay for Number of Network Spikes, Shafer Lab (AID 2284048);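 further: synchronized bursts across electrodes counted on days 5 7 9 12 and integrated as AUC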;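 on AC50: fit as a loss of signal meaning fewer network spikes than DMSO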
# Procedure, shortened: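 Rat cortical primary cultures on 48-well MEA (16 electrodes/well); continuous exposure DIV 0–12, full medium and treatment exchange DIV 5, 9. Readout: network spike count, AxIS adaptive detection, recordings DIV 5/7/9/12 collapsed to AUC; loss-of-signal fit, DMSO baseline.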
# [5] = CCTE_Shafer_MEA_dev_network_spike_peak: CCTE's Neural Network Formation Assay for Mean Number of Electrodes in Network Spike, Shafer Lab (AID 2284049);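 on AC50: fitted for loss of signal meaning fewer electrodes in network spikes than DMSO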
# Procedure, shortened: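 Network-spike peak electrode count from recordings on days 5, 7, 9 and 12 was combined as trapezoidal area under the curve. Rat cortical cultures were treated continuously from plating, with compound renewed at each feed (DIV 5, 9); fits versus DMSO.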
# [6] = system: DIO2 (gene 1734); assay: CCTE_GLTED_hDIO2: CCTE's human Deiodinase 2 (DIO2) Inhibition Assay, Great Lakes Toxicology and Ecology Division (GLTED) Lab (AID 2284050; active means hit-call score of the fitted dose curve at least 0.9, where 1 is the maximum)
# Procedure, shortened: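 Inhibition is judged by reduced iodide release: uninhibited human DIO2 frees iodide from substrate over 3 h, measured afterward by Sandell-Kolthoff colorimetry. Iodinated chemicals or nitrite, iron and thiocyanate may interfere.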
# [7] = CCTE_Shafer_MEA_dev_spike_duration_mean: CCTE's Neural Network Formation Assay for Mean Spike Duration, Shafer Lab (AID 2284051);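 further: mean network spike duration pooled as area under curve over DIV 5 to 12 recordings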;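 on AC50: potency for a decrease in mean network spike duration versus DMSO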
# Procedure, shortened: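 Primary rat cortical neurons on 16-electrode MEA wells (PEI-coated, laminin in plating drop), exposed from plating through DIV 12 with compound renewed at DIV 5 and 9. Mean network-spike duration recorded DIV 5, 7, 9, 12; trapezoidal AUC across days, DMSO baseline.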
# [8] = CCTE_Shafer_MEA_dev_network_spike_duration_std: CCTE's Neural Network Formation Assay for Standard Deviation of Network Spike Duration, Shafer Lab (AID 2284052);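 further: area under curve of spike duration SD across recording days 5 to 12; hits are decreases in network spike duration SD versus DMSO vehicle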
# Procedure, shortened: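 Primary rat cortical neurons on PEI-coated 16-electrode MEA wells, exposed from plating day 0 through day 12 with compound renewed at DIV 5 and 9. Network spike duration SD recorded on days 5, 7, 9, 12, collapsed as trapezoidal AUC; loss-of-signal fit versus DMSO.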
# [9] = CCTE_Shafer_MEA_dev_per_network_spike_spike_number_mean: CCTE's Neural Network Formation Assay for Mean Number of Spikes in a Network Spike, Shafer Lab (AID 2284053);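 on AC50: fitted as decrease in spikes per network spike relative to DMSO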
# Procedure, shortened: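 Primary rat cortical neurons on 48-well, 16-electrode MEA plates were exposed from plating to DIV 12, with dosing renewed on DIV 5 and 9. Spikes per network spike (0.05 s peak window) were recorded on DIV 5, 7, 9 and 12 and collapsed as trapezoidal AUC versus DMSO.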
# [10] = CCTE_Shafer_MEA_dev_per_network_spike_spike_percent: CCTE's Neural Network Formation Assay for Percent of Spikes in a Network Spike, Shafer Lab (AID 2284054)
# Procedure, shortened: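 Read-out: percent of spikes falling in a 0.05 s window at network-spike peak, from spontaneous MEA recordings on days 5, 7, 9 and 12; trapezoidal AUC; loss of signal versus DMSO. Rat cortical cultures, compound present throughout.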
# [11] = system: DIO3 (gene 1735); assay: CCTE_GLTED_hDIO3: CCTE's human Deiodinase 3 (DIO3) Inhibition Assay, Great Lakes Toxicology and Ecology Division (GLTED) Lab (AID 2284055; active means hit-call score of the fitted dose curve at least 0.9, where 1 is the maximum;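 further: potency is for inhibition seen as loss of released iodide signal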)
# Procedure, shortened: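 Human type 3 deiodinase, expressed via adenovirus system, was exposed to test chemicals for 3 hours in a cell-free format. Released iodide was then determined spectrophotometrically by Sandell-Kolthoff; plates ran in triplicate.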
# [12] = CCTE_Shafer_MEA_dev_LDH: CCTE's Lactate Dehydrogenase Assay for Cytotoxicity in the Neural Network Formation Assay, Shafer Lab (AID 2284068; active means hit-call score of the fitted dose curve at least 0.9, where 1 is the maximum;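 further: exposure for twelve days from plating with re-dosing on DIV 5 and 9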)
# Procedure, shortened: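 Primary rat cortical neurons were plated on PEI/laminin MEA plates and exposed from day 0 for twelve days, with compound renewed at DIV 5 and 9. Cytotoxicity was determined by spectrophotometric LDH assay relative to DMSO.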
# [13] = CCTE_Shafer_MEA_acute_AB: CCTE's Alamar Blue Assay for Cytotoxicity in the Neural Acute Assay, Shafer Lab (AID 2284069; active means hit-call score of the fitted dose curve at least 0.9, where 1 is the maximum;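 further: active compounds lower the viability signal compared with DMSO wells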)
# Procedure, shortened: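 Primary rat cortical neurons on MEA plates, exposed acutely after baseline recording on day 13 or 15 post-plating. Viability by CellTiter Blue resazurin reduction (1:6 reagent dilution), fluorescence 544/590 nm; loss of signal versus DMSO.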
# [14] = CCTE_Shafer_MEA_dev_AB: CCTE's Alamar Blue Assay for Cytotoxicity in the Neural Network Formation Assay, Shafer Lab (AID 2284083; active means hit-call score of the fitted dose curve at least 0.9, where 1 is the maximum;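 further: twelve days of exposure from plating with re-dosing on DIV 5 and 9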)
# Procedure, shortened: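 Primary rat cortical neurons on PEI-coated 48-well MEA plates, 1.5 x 10^5 cells/well in laminin drop; compound exposure from day 0 of plating for twelve days, renewed at medium changes on DIV 5 and 9. Viability read as resazurin reduction by fluorescence, relative to DMSO.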
# [15] = CCTE_Shafer_MEA_acute_LDH: CCTE's Lactate Dehydrogenase Assay for Cytotoxicity in the Neural Acute Assay, Shafer Lab (AID 2284086; active means hit-call score of the fitted dose curve at least 0.9, where 1 is the maximum;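 further: active means LDH release rises above DMSO vehicle level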)
# Procedure, shortened: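 Medium collected from MEA wells of primary rat cortical cultures (DIV 13 or 15) immediately after 40 min chemical exposure is assayed spectrophotometrically for lactate dehydrogenase activity. Endpoint fitted in positive direction versus DMSO.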
# [16] = CCTE_Shafer_MEA_dev_mutual_information_norm: CCTE's Neural Network Formation Assay for Mutual Information Normalization, Shafer Lab (AID 2284091);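 on AC50: mutual information between electrodes summarised as area under curve across four recording days; potency is for a decrease in mutual information relative to DMSO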
# Procedure, shortened: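 Neurons from rat cortex were seeded at 1.5 x 10^5 cells/well onto PEI-coated MEAs in a laminin drop, then exposed to compound from day 0 for twelve days. Network recordings on four days gave mutual information, summarised by AUC relative to DMSO.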
# [17] = UKN4_HCS_LUHMES_neurite_outgrowth: University of Konstanz (UKN) Leist Lab Neurite Outgrowth Assay in human LUHMES cells (UKN4) (AID 2284206); details: actives raise or lower the signal
# Procedure, shortened: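 Human LUHMES cells were differentiated for two days, replated and treated with chemicals for 24 h. Neurite outgrowth was quantified as calcein-stained neurite area by HCS imaging, fitted bidirectionally relative to DMSO.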
structure (smiles),measurement,setting,value
C=CCC1=C(C)C(OC(=O)C2C(C=C(C)C)C2(C)C)CC1=O (centres undefined),AC50,[1],5.72 µM (active) and 14.8 µM (active)
same,outcome,[2],inactive
same,outcome,[3],inactive
same,AC50,[4],1.15 µM (active)
same,outcome,[4],inactive
same,AC50,[5],2.93 µM (active) and 14.8 µM (active)
same,AC50,[6],44.9 µM (active)
same,outcome,[7],inactive
same,outcome,[8],inactive
same,AC50,[9],24.5 µM (active)
same,outcome,[9],inactive
same,AC50,[10],4.76 µM (active)
same,outcome,[10],inactive
same,AC50,[11],40.9 µM (active)
same,AC50,[12],23.6 µM (active)
same,outcome,[13],inactive
same,AC50,[14],22.8 µM (active)
same,outcome,[14],inactive
same,outcome,[15],inactive
same,AC50,[16],917 nM (active)
same,outcome,[16],inactive
same,AC50,[17],9.08 µM (active)
COP(N)(=O)SC (centres undefined),AC50,[1],90.1 nM (active)
same,outcome,[2],inactive
same,outcome,[3],inactive
same,outcome,[4],inactive
same,AC50,[5],15 µM (active)
same,outcome,[5],inactive
same,outcome,[7],inactive
same,outcome,[8],inactive
same,outcome,[9],inactive
same,outcome,[10],inactive
same,outcome,[12],inactive
same,outcome,[14],inactive
same,outcome,[15],inactive
same,outcome,[16],inactive
CCCCNC(=O)OCC#CI,AC50,[1],3.82 µM (active) and 1.48 µM (active)
same,AC50,[2],7.65 µM (active) and 1.63 µM (active)
same,outcome,[3],inactive
same,AC50,[4],2.92 µM (active) and 1.21 µM (active)
same,AC50,[5],3.81 µM (active) and 1.53 µM (active)
same,AC50,[7],3.81 µM (active) and 1.12 µM (active)
same,AC50,[8],2.46 µM (active) and 1.09 µM (active)
same,AC50,[9],2.76 µM (active) and 1.55 µM (active)
same,AC50,[10],2.91 µM (active) and 1.17 µM (active)
same,AC50,[12],3.84 µM (active) and 1.13 µM (active)
same,outcome,[13],inactive
same,AC50,[14],3.1 µM (active) and 1.55 µM (active)
same,outcome,[15],inactive
same,AC50,[16],1.81 µM (active) and 1.09 µM (active)
Fc1ccc(Oc2ccnc3cc(Cl)cc(Cl)c23)cc1,AC50,[6],10.1 µM (active)
same,AC50,[11],0.965 µM (active)
same,outcome,[13],inactive
same,outcome,[15],inactive
